Among the data in PubChem BioAssay (Tox21) are Potency values, retold here.

Experiment [1] has as its target Acetylcholinesterase (Homo sapiens) (UniProt P22303). The experiment can be described thus: Acetylcholinesterase (AChE) small molecule antagonists: enzyme-based qHTS assay (AID 1347397; calls by dose curve; note: nearly all actives have a fitted effect of over 55% in size; note: potency is the fitted concentration of half-maximal effect). Particulars: Potency: AChE enzyme activity inhibition; outcome: AChE enzyme activity inhibition. In a few lines: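 Human recombinant acetylcholinesterase; substrate acetylthiocholine; thiocholine quantified with DTNB (colorimetric). Compound preincubation 30 min RT; reaction 10 min RT.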
In general terms: Quantitative high-throughput screening tests each substance at several concentrations.

For experiment [2] the target is unchanged. The experiment can be described thus: Acetylcholinesterase (AChE) small molecule antagonists: enzyme-based qHTS assay with human liver microsomes (AID 1347399; calls by dose curve; note: nearly all actives have a fitted effect of over 60% in size). The following applies: Potency: qHTS inhibition; outcome: qHTS inhibition. The method in brief: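 Recombinant human AChE (50 mU/mL in the enzyme mix) and human liver microsomes (0.25 mg/mL final) were preincubated with compound and NADPH (0.25 mg/mL final) for 30 min at 37 C. Acetylthiocholine/DTNB was then added; thiocholine was read colorimetrically after 10 min at room temperature.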

Experiment [3] addresses Cytochrome P450 2C19 (Homo sapiens) (UniProt P33261). The experiment can be described thus: Cytochrome P450 Family 2 Subfamily C Member 19 (CYP2C19) small molecule antagonists: luciferase reporter qHTS assay (AID 1671197). Note: nearly all actives have a fitted effect of over 65% in size. Note: potency is the fitted concentration of half-maximal effect. The method in brief:
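Enzyme-substrate mix with proluciferin substrate (P450-Glo CYP2C19 system) preincubated with compounds 10 min at room temperature; NADPH regeneration solution added, 37C for 1 h; detection reagent stops reaction, luminescence read after 20 min. Ketoconazole positive control.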

In experiment [4] the target is Cytochrome P450 2C9 (Homo sapiens) (UniProt P11712). As to the kind of experiment: Cytochrome P450 Family 2 Subfamily C Member 9 (CYP2C9) small molecule antagonists: luciferase reporter qHTS assay (AID 1671198). Note: nearly all actives have a fitted effect of over 50% in size. Note: potency is the fitted concentration of half-maximal effect. The method in brief: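 CYP2C9 activity was measured with a P450-Glo proluciferin substrate. Enzyme–substrate mix was held with compound for 10 min at room temperature, then NADPH regeneration solution was added for 1 h at 37C. Luciferin product was read as luminescence.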
On the technique in general: Reporter assays use an easily measured gene product as a stand-in for the process of interest.

Experiment [5] has as its target Cytochrome P450 1A2 (Homo sapiens) (UniProt P05177). As to the kind of experiment: Cytochrome P450 Family 1 Subfamily A Member 2 (CYP1A2) small molecule antagonists: luciferase reporter qHTS assay (AID 1671199). Note: nearly all actives have a fitted effect of over 50% in size. Note: potency is the fitted concentration of half-maximal effect. In a few lines:
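Inhibition of CYP1A2 conversion of proluciferin to luciferin, detected by luminescence. Reaction run 1 h at room temperature with NADPH regeneration after brief compound preincubation.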

Experiment [6] has as its target Voltage-gated inwardly rectifying potassium channel KCNH2 (Homo sapiens) (UniProt Q12809). The experiment can be described thus: Human Ether-a-go-go-Related Gene (hERG) channel small molecule antagonists: fluorescence cell-based qHTS assay (AID 1671200). Note: nearly all actives have a fitted effect of over 50% in size. Note: potency is the fitted concentration of half-maximal effect. The method in brief:
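Channel function was assessed by thallium flux. Cells seeded the previous day and kept at 37 C took up FluxOR II dye over 1 h in the dark at room temperature, then sat another 10 min before stimulation.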
On the technique in general: Block of hERG is tested as a sign of cardiac risk.

Experiment [7] concerns the target Cytochrome P450 3A4 (Homo sapiens) (UniProt P08684). The experiment can be described thus: Cytochrome P450 Family 3 Subfamily A Member 4 (CYP3A4) small molecule antagonists: luciferase reporter qHTS assay (AID 1671201). Note: nearly all actives have a fitted effect of over 50% in size. Note: potency is the fitted concentration of half-maximal effect. In a few lines: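 Compounds in DMSO were pin-transferred onto CYP3A4 enzyme-substrate mix and held 10 min at room temperature. NADPH regenerating solution started the reaction for 1 h; luciferin detection reagent stopped it, and luminescence was read after 20 min.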

Experiment [8] deals with Cytochrome P450 2D6 (Homo sapiens) (UniProt P10635). As to the kind of experiment: Cytochrome P450 Family 2 Subfamily D Member 6 (CYP2D6) small molecule antagonists: luciferase reporter qHTS assay (AID 1671196). Note: nearly all actives have a fitted effect of over 50% in size. Note: potency is the fitted concentration of half-maximal effect. In a few lines:
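P450-Glo format: CYP2D6 converts a proluciferin substrate to luciferin in an NADPH-driven reaction lasting 1 h at room temperature. Light output, proportional to CYP2D6 activity, reflects interference by test chemicals.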

Several values for one entry are separate records, joined by “and”; a condition that tells them apart may be missing. Identical values can stand only once. Records with an inconclusive call do not appear. Some structures have more than one record in an assay (separate samples or runs), and their calls can disagree. Activity calls are given as the source filed them. Unless noted, calls come from the whole dose curve; as a rule, active = well fitted curve in the direction sought with a large enough effect in the repeat runs; inconclusive = weak or mixed curves; inactive = no such curve, though single readings can be large; an effect the other way counts as inactive or inconclusive.

Sequence of Acetylcholinesterase (Homo sapiens) (P22303 whole entry, looked up): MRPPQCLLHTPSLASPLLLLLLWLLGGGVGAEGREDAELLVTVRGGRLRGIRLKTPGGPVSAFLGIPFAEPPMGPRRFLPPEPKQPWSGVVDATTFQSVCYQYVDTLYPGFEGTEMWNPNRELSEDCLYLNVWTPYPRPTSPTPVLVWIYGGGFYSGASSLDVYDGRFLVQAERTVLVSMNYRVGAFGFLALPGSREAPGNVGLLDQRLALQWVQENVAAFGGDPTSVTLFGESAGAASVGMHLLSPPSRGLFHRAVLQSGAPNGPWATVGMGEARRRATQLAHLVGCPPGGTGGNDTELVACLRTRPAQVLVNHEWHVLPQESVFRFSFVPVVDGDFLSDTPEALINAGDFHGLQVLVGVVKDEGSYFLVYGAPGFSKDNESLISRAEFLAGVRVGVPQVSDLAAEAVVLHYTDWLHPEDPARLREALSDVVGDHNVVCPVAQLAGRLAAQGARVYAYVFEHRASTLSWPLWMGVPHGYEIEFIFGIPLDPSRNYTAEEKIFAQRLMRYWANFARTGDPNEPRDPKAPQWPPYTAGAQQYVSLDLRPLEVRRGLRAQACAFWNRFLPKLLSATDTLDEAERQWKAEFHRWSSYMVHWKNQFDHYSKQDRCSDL
Sequence of Voltage-gated inwardly rectifying potassium channel KCNH2 (Homo sapiens) (Q12809 whole entry, looked up): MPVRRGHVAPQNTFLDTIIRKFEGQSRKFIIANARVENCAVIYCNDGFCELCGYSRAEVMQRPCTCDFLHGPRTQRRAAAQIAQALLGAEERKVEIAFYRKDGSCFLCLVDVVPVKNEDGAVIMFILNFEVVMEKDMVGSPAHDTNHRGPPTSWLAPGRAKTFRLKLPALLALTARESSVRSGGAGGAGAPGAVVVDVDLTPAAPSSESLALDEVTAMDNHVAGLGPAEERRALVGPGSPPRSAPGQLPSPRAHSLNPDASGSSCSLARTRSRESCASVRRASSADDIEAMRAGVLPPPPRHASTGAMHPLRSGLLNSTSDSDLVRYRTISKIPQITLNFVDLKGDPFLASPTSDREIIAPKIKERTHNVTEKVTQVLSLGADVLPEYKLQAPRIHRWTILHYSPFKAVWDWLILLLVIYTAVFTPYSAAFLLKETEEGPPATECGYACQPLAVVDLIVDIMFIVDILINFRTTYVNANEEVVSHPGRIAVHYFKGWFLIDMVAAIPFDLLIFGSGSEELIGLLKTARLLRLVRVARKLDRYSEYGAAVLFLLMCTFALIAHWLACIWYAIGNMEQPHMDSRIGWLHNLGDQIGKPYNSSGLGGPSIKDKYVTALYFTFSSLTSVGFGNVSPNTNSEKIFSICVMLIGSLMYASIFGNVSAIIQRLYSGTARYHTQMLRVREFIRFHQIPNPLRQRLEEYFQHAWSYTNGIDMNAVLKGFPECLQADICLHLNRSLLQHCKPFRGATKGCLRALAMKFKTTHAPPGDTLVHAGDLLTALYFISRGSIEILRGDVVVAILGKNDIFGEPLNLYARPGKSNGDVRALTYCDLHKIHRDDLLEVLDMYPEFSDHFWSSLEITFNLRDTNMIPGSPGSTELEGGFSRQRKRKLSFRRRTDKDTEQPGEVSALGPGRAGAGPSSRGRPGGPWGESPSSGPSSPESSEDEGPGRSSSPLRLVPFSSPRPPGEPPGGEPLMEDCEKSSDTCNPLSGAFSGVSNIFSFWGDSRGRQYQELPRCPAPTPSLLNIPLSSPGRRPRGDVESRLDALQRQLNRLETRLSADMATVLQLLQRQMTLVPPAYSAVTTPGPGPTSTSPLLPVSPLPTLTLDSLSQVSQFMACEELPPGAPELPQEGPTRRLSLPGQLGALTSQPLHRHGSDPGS
Sequence of Cytochrome P450 2C9 (Homo sapiens) (P11712 whole entry, looked up): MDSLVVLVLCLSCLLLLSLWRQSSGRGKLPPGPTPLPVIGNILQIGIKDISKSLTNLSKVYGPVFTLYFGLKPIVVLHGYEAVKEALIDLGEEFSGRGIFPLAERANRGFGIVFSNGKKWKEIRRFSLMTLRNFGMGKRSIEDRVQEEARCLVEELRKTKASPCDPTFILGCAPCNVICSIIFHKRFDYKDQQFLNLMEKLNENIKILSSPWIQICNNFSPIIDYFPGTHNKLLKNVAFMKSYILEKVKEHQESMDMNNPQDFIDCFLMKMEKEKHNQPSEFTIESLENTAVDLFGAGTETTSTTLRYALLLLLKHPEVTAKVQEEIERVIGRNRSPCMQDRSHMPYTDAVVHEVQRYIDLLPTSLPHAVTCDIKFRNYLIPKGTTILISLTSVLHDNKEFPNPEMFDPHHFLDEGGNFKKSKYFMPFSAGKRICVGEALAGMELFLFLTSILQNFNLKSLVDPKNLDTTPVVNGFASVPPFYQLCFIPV
Sequence of Cytochrome P450 3A4 (Homo sapiens) (P08684 whole entry, looked up): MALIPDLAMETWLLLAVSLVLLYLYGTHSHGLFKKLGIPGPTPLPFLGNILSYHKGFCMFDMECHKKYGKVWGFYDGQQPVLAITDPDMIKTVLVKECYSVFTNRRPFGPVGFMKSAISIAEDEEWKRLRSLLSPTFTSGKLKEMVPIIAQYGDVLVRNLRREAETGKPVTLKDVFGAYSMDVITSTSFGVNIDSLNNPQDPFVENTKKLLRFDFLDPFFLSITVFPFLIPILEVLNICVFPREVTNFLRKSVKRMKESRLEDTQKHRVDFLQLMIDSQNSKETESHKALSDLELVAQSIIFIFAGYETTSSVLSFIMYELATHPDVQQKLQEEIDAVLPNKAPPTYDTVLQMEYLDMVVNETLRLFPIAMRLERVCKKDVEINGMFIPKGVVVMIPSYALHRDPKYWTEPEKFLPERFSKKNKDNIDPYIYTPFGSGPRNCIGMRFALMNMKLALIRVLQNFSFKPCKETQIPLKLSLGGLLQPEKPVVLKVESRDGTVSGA
Sequence of Cytochrome P450 2C19 (Homo sapiens) (P33261 whole entry, looked up): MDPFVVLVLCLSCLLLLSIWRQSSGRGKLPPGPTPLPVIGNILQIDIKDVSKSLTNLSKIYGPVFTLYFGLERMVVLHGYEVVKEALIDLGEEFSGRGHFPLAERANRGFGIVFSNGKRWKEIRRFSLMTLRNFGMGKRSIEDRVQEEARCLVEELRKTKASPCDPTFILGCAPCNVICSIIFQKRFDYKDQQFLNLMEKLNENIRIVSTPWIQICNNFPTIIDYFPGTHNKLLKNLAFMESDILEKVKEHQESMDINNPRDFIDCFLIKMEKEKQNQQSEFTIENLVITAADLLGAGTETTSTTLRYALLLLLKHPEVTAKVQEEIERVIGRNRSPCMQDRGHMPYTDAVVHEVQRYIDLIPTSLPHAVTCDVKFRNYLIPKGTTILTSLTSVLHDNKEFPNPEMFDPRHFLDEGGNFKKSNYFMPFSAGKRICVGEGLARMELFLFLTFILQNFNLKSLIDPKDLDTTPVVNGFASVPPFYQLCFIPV
Sequence of Cytochrome P450 2D6 (Homo sapiens) (P10635 whole entry, looked up): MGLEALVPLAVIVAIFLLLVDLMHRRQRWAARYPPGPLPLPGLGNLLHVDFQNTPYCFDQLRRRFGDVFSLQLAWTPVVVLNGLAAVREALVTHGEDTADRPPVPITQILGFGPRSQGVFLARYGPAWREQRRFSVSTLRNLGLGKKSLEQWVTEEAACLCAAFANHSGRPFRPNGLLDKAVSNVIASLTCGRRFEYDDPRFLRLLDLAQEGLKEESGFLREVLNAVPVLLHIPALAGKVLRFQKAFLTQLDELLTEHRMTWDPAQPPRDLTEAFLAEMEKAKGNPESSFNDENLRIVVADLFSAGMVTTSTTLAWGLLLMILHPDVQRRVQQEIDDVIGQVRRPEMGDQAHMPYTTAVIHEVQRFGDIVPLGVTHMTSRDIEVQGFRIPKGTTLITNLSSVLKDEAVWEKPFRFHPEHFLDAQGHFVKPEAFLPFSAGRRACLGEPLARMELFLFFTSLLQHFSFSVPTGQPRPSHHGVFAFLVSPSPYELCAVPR
Sequence of Cytochrome P450 1A2 (Homo sapiens) (P05177 whole entry, looked up): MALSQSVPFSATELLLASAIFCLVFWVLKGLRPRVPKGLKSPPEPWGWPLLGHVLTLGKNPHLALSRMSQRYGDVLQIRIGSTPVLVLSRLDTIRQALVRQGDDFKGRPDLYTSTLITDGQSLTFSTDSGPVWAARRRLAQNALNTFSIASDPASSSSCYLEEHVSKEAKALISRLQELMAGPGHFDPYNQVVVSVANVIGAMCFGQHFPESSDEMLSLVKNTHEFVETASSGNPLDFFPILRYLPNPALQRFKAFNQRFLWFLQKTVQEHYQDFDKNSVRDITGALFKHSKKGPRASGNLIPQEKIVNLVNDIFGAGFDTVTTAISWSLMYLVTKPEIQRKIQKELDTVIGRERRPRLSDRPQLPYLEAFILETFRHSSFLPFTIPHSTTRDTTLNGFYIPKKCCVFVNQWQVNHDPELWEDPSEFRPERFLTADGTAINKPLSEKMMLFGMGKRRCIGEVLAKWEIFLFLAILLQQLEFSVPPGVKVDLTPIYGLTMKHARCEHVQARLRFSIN

`CC(C)c1ccc(OP(=O)(Oc2ccc(C(C)C)cc2)Oc2ccc(C(C)C)cc2)cc1`: the Potency was 28.5 µM (active) and 28.3 µM (active) in experiment [1]; 3.58 µM (active) and 3.56 µM (active) and 2.83 µM (active) in experiment [3]; 2.26 µM (active) and 3.17 µM (active) and 2.83 µM (active) in experiment [4]; 22.6 µM (active) and 15.9 µM (active) and 17.8 µM (active) in experiment [5]; 17.5 µM (active) and 21.9 µM (active) in experiment [6]. In addition, the Potency result in experiment [2] and in experiment [7] was “inactive” each time.

With `CC(=O)NNc1ccccc1`, the Potency entry in experiment [6] was “inactive”.

With `O=[N+]([O-])c1cc(Cl)c(Cl)cc1Cl`, the Potency result in experiment [1], in experiment [2], in experiment [8], in experiment [4], in experiment [6] and in experiment [7] was “inactive” in each case. For the same molecule, the Potency in experiment [5] is 5.61 µM (active).

For `CCCCCCCCCCCCN(C)C`, the Potency entry in experiment [1], in experiment [2], in experiment [8], in experiment [4], in experiment [6] and in experiment [7] was “inactive” in each case. Besides, the Potency in experiment [5] was 35.6 µM (active).

Consider `CCN(C(C)=O)c1cccc(-c2ccnc3c(C#N)cnn23)c1`, for which the Potency entry in experiment [1], in experiment [2], in experiment [8], in experiment [5], in experiment [6] and in experiment [7] was “inactive” each time. The Potency in experiment [3] is 27.5 µM (active).

With `C[C@]12CC[C@H]3[C@@H](CCC4=CC(=O)CC[C@@H]43)[C@@H]1CC[C@@H]2OC(=O)CCc1ccccc1`, the Potency result in experiment [1], in experiment [8], in experiment [3], in experiment [5] and in experiment [7] was “inactive” each time. For the same molecule, the Potency in experiment [4] was 30.9 µM (active).

For the molecule `C[CH2][Hg][S]c1ccccc1C(=O)O`, in experiment [6], the Potency result was “inactive”.

In the case of `Clc1ccc(Cl)c(Cl)c1`, the Potency entry in experiment [6] is “inactive”.

As to `CC1(C)[C@H](C(=O)O[C@H](C#N)c2cccc(Oc3ccccc3)c2)[C@@H]1C=C(Br)Br`, the Potency result in experiment [8], in experiment [5], in experiment [6] and in experiment [7] was “inactive” throughout. The Potency in experiment [3] was 5.87 µM (active) and 7.1 µM (active); in experiment [4], 1.86 µM (active) and 3.99 µM (active).

Take `O=C(O)CCCOc1ccc(Cl)cc1Cl`: in experiment [6], the Potency result was “inactive”.

For the molecule `Cc1cnc(C2=NC(C)(C(C)C)C(=O)N2)c(C(=O)O)c1` (stereo not given), the Potency entry in experiment [1], in experiment [2], in experiment [8], in experiment [4], in experiment [5] and in experiment [6] was “inactive” each time. Besides, the Potency entry in experiment [7] is “inactive”.

As to `CC(C)(C)OOC(C)(C)CCC(C)(C)OOC(C)(C)C`, the Potency result in experiment [1], in experiment [2], in experiment [8], in experiment [3], in experiment [5] and in experiment [6] was “inactive” in each case. In experiment [7], the Potency result was “inactive”.

On to `NC(=O)CF`, for which the Potency entry in experiment [1], in experiment [2], in experiment [3], in experiment [4], in experiment [5] and in experiment [6] was “inactive” throughout. For the same molecule, the Potency result in experiment [7] was “inactive”.

In the case of `CC(Oc1cccc(Cl)c1)C(=O)O` (stereo not given), the Potency result in experiment [1], in experiment [2], in experiment [8], in experiment [3], in experiment [5] and in experiment [6] was “inactive” in each case. For the same molecule, in experiment [7], the Potency entry is “inactive”.

Turning to `c1ccc2c(c1)-c1cccc3cccc-2c13`, the Potency result in experiment [6] is “inactive”.

Take `COP(=O)(OC)OC(Br)C(Cl)(Cl)Br` (stereo not given): the Potency in experiment [8] is 40 µM (active) and 39.9 µM (active); in experiment [3] it was 7.98 µM (active) and 17.8 µM (active); in experiment [4] it was 25.2 µM (active) and 22.4 µM (active); in experiment [5], 35.6 µM (active); in experiment [7], 79.8 µM (active) and inactive. Moreover, the Potency entry in experiment [6] is “inactive”.

As to `COc1ccccc1N1CCNCC1`, the Potency result in experiment [8], in experiment [3], in experiment [4], in experiment [5], in experiment [6] and in experiment [7] was “inactive” in each case.

On to `O=C(N[C@H]1CN2CCC1CC2)c1ccc2c(c1)OCCO2`, for which the Potency result in experiment [1], in experiment [2], in experiment [3], in experiment [4], in experiment [5] and in experiment [6] was “inactive” throughout. In addition, the Potency result in experiment [7] was “inactive”.

Consider `O=C(O)c1cc(Cl)ccc1Cl`, for which the Potency entry in experiment [1], in experiment [2], in experiment [6] and in experiment [7] was “inactive” each time. For the same molecule, the Potency was 79.3 µM (active) in experiment [3] and 39.7 µM (active) in experiment [5].

Consider `CCCCOC(=O)CCC(=O)OCCCC`, for which the Potency result in experiment [1], in experiment [2], in experiment [8], in experiment [6] and in experiment [7] was “inactive” each time. For the same molecule, the Potency in experiment [5] was 20 µM (active).

On to `CN1C[C@H](C(=O)N[C@]2(C)O[C@@]3(O)[C@@H]4CCCN4C(=O)[C@H](Cc4ccccc4)N3C2=O)C=C2c3cccc4[nH]cc(c34)C[C@H]21`, for which the Potency in experiment [1] is 5.67 µM (active); in experiment [8], 28.4 µM (active) and inactive; in experiment [3], 28.4 µM (active) and 18.6 µM (active); in experiment [5], 20.1 µM (active); in experiment [6], 22 µM (active).

Regarding `C=CC(C)(CCC=C(C)C)OC(=O)c1ccccc1N` (stereo not given), in experiment [6], the Potency entry was “inactive”.
